Laboratory results as given in ChEMBL document CHEMBL1201862, “PubChem BioAssay data set” (2004).
The campaign covered roughly 360,000 compounds. About 11,000 (3.1%) were called active. Inconclusive results (about 4%) are left out. The rule behind the calls is not given here. Many of the other results were omitted from the sample, so actives are more common in it than they were.

What follows are compounds tested against Thioredoxin glutathione reductase (Schistosoma mansoni) (UniProt Q962Y6) (assay: qHTS Assay for the Inhibitors of Schistosoma Mansoni Peroxiredoxins. [Related pubchem assays: 1011 (Confirmation Concentration-Response Assay for Inhibitors of the Schistosoma mansoni Redox Cascade ), 448 (Schistosoma Mansoni Peroxiredoxins (Prx2) and thioredoxin glutathione reductase (TGR) coupled assay)]).
Assay type: functional
In the case of Cl.N[C@@H](CCC(=O)O)C(=O)O, the Potency is reported as 5.01 µM (active). In the case of Cc1c(C(=O)N2CCCCC2)c(S(=O)(=O)NCCc2ccc(Cl)cc2)c(C)n1C, the Potency is reported as “inactive”. With Nc1c2c(nn1-c1ccc(C(=O)O)cc1)CNC2 the Potency was “inactive”. In the case of Cc1ccc(CNC(=O)C(NS(=O)(=O)c2cccc3nsnc23)C(C)C)cc1 (stereo unspecified), the Potency is reported as “inactive”. Cc1ccc(CNC(=O)C(=O)NCC2OCCN2S(=O)(=O)c2ccc3c(c2)OCCO3)cc1 (stereo unspecified) was tested, and the Potency was 631 µM (active). In the case of CC(=O)N1CCc2cc(S(=O)(=O)Nc3ccc(C)cc3)ccc21, the Potency is reported as 316 µM (active).
